Compounds without any hit were thinned out: in the full panel of roughly 83,000, 20% have a hit.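 Step 1: grow cells in 96-well plates. Step 2: add test compound at a single concentration. Step 3: incubate 48 h. Step 4: record percent growth.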 A number with no mark means an inactive call. The source made the active and inactive calls. How the source made its calls: active means growth percent below 10; inactive means the rest.
Columns and labels:
Assay in all cases: NCI-60 one-dose screen, 48 h (100 = growth as untreated, 0 = no growth, -100 = all killed)
Details in all cases: 10 µM
SK-MEL-2 melanoma = test system: SK-MEL-2 melanoma
EKVX NSCLC = test system: EKVX NSCLC
SN12C renal = test system: SN12C renal
UO-31 renal = test system: UO-31 renal
TK-10 renal = test system: TK-10 renal
ACHN renal = test system: ACHN renal
CAKI-1 renal = test system: CAKI-1 renal
A498 renal = test system: A498 renal
CCRF-CEM leukemia = test system: CCRF-CEM leukemia
MOLT-4 leukemia = test system: MOLT-4 leukemia

**Q.** With `CCC(C)S(=O)(=O)c1oc(-c2ccc(C)cc2)nc1S(=O)(=O)c1ccccc1` (stereo not given) as the molecule, how does the growth (SK-MEL-2 melanoma) read?
**A.** -94.9% (active)

**Q.** What about the growth (EKVX NSCLC) of the same molecule?
**A.** -61% (active)

**Q.** What about the growth (SN12C renal) of the same molecule?
**A.** -85.6% (active)

**Q.** What about the growth (UO-31 renal) of the same molecule?
**A.** -100% (active)

**Q.** And the growth (TK-10 renal)?
**A.** -99.5% (active)

**Q.** What about the growth (ACHN renal) of the same molecule?
**A.** -100% (active)

**Q.** What about the growth (CAKI-1 renal) of the same molecule?
**A.** -100% (active)

**Q.** What about the growth (A498 renal) of the same molecule?
**A.** 109%

**Q.** What about the growth (CCRF-CEM leukemia) of the same molecule?
**A.** -46% (active)

**Q.** Which results are given for `O=C(/C=C/Nc1ccc(F)cc1F)c1ccc2c(c1)Nc1ccccc1S2`?
**A.** growth (SK-MEL-2 melanoma): 86.5%; growth (EKVX NSCLC): 74.2%; growth (SN12C renal): 82%; growth (UO-31 renal): 80.3%; growth (TK-10 renal): 100%; growth (ACHN renal): 78.6%; growth (CAKI-1 renal): 83.9%; growth (A498 renal): 108%; growth (CCRF-CEM leukemia): 73.8%; growth (MOLT-4 leukemia): 66.7%

**Q.** For `CC1(c2ccccc2)NC(=O)N(CC(=O)Nc2ccc(C(=O)/C=C/c3ccc(Br)cc3)cc2)C1=O` (stereo not given), which growth (SK-MEL-2 melanoma) is on record?
**A.** 52.3%

**Q.** What about the growth (EKVX NSCLC) of the same molecule?
**A.** 55%

**Q.** And the growth (SN12C renal)?
**A.** 51.2%

**Q.** And the growth (UO-31 renal)?
**A.** 34.3%

**Q.** What about the growth (TK-10 renal) of the same molecule?
**A.** 76.7%

**Q.** And the growth (ACHN renal)?
**A.** 35%

**Q.** And the growth (CAKI-1 renal)?
**A.** 39.5%

**Q.** What about the growth (A498 renal) of the same molecule?
**A.** 71.1%

**Q.** And the growth (CCRF-CEM leukemia)?
**A.** 32%

**Q.** What about the growth (MOLT-4 leukemia) of the same molecule?
**A.** 13.9%

**Q.** Which growth (SK-MEL-2 melanoma) does the source give for `CC(=O)Nc1nc(-c2ccc(N3CCN(C)CC3)c(NS(=O)(=O)c3ccc(C(F)(F)F)cc3)c2)cs1` here?
**A.** 7.74% (active)

**Q.** What about the growth (EKVX NSCLC) of the same molecule?
**A.** 72.2%

**Q.** What about the growth (SN12C renal) of the same molecule?
**A.** 13.7%

**Q.** What about the growth (UO-31 renal) of the same molecule?
**A.** 24.9%

**Q.** What about the growth (TK-10 renal) of the same molecule?
**A.** 10.8%

**Q.** And the growth (ACHN renal)?
**A.** 5.92% (active)

**Q.** What about the growth (CAKI-1 renal) of the same molecule?
**A.** 13.5%

**Q.** What about the growth (A498 renal) of the same molecule?
**A.** 52.3%

**Q.** What about the growth (CCRF-CEM leukemia) of the same molecule?
**A.** -13.4% (active)

**Q.** For `O=C1NC(=NC2CCCCCC2)N/C1=C\c1ccc2ncoc2c1`, which growth (SK-MEL-2 melanoma) is on record?
**A.** 22.9%

**Q.** What about the growth (EKVX NSCLC) of the same molecule?
**A.** 38.8%

**Q.** What about the growth (SN12C renal) of the same molecule?
**A.** 21.1%

**Q.** And the growth (UO-31 renal)?
**A.** 4.42% (active)

**Q.** And the growth (TK-10 renal)?
**A.** 43.8%

**Q.** And the growth (ACHN renal)?
**A.** 9.91% (active)

**Q.** And the growth (CAKI-1 renal)?
**A.** 10%

**Q.** What about the growth (A498 renal) of the same molecule?
**A.** -9.1% (active)

**Q.** What about the growth (CCRF-CEM leukemia) of the same molecule?
**A.** 18%

**Q.** And the growth (MOLT-4 leukemia)?
**A.** 38.2%

**Q.** Which results are given for `CN1CCN(c2ccc(C(=O)/C=C/c3cc(C(F)(F)F)ccc3Cl)cc2)CC1`?
**A.** growth (SK-MEL-2 melanoma): 65.3%; growth (EKVX NSCLC): -91.9% (active); growth (SN12C renal): -90.1% (active); growth (UO-31 renal): -99.2% (active); growth (TK-10 renal): -94.4% (active); growth (ACHN renal): -96.8% (active); growth (CAKI-1 renal): -95.2% (active); growth (A498 renal): -49.7% (active); growth (CCRF-CEM leukemia): 2.2% (active); growth (MOLT-4 leukemia): 2.26% (active)

**Q.** What does the source list for `CN1CCO/C1=C(/NC(=O)c1ccc(Cl)cc1)[P+](c1ccccc1)(c1ccccc1)c1ccccc1`?
**A.** growth (SK-MEL-2 melanoma): 90.9%; growth (EKVX NSCLC): 81.2%; growth (SN12C renal): 92.4%; growth (UO-31 renal): 86.7%; growth (TK-10 renal): 99.6%; growth (ACHN renal): 110%; growth (CAKI-1 renal): 103%; growth (A498 renal): 125%; growth (CCRF-CEM leukemia): 77.9%; growth (MOLT-4 leukemia): 87.9%

**Q.** With `C#CCNC(=O)[C@]12CCC(C)(C)C[C@H]1C1=CC[C@@H]3[C@@](C)(CCC#N)[C@H](C(=C)C)CC[C@@]3(C)[C@]1(C)CC2` as the molecule, how does the growth (SK-MEL-2 melanoma) read?
**A.** 57.2%

**Q.** What about the growth (EKVX NSCLC) of the same molecule?
**A.** 57.8%

**Q.** What about the growth (SN12C renal) of the same molecule?
**A.** 68.7%

**Q.** And the growth (UO-31 renal)?
**A.** 36.6%

**Q.** What about the growth (TK-10 renal) of the same molecule?
**A.** 71.5%

**Q.** And the growth (ACHN renal)?
**A.** 60.2%

**Q.** What about the growth (CAKI-1 renal) of the same molecule?
**A.** 40.3%

**Q.** And the growth (A498 renal)?
**A.** 129%

**Q.** And the growth (CCRF-CEM leukemia)?
**A.** 26.2%

**Q.** For `O=C(Nc1ccc(OCC(=O)c2ccccc2)cc1)Nc1ccc(Cl)c(C(F)(F)F)c1`, which growth (SK-MEL-2 melanoma) is on record?
**A.** -53.7% (active)

**Q.** What about the growth (EKVX NSCLC) of the same molecule?
**A.** 17.2%

**Q.** And the growth (SN12C renal)?
**A.** 24.9%

**Q.** And the growth (UO-31 renal)?
**A.** 17.6%

**Q.** What about the growth (TK-10 renal) of the same molecule?
**A.** 49.2%

**Q.** And the growth (ACHN renal)?
**A.** 18.1%

**Q.** What about the growth (CAKI-1 renal) of the same molecule?
**A.** 20.2%

**Q.** And the growth (A498 renal)?
**A.** 17.1%

**Q.** What about the growth (CCRF-CEM leukemia) of the same molecule?
**A.** 9.86% (active)

**Q.** What does the source list for `C=C[C@@]12CN3CC[C@]1(O)[C@@](C(=O)OC)(CO2)c1[nH]c2ccccc2c1C3`?
**A.** growth (SK-MEL-2 melanoma): 86.1%; growth (EKVX NSCLC): 53.5%; growth (SN12C renal): 67.5%; growth (UO-31 renal): 69.5%; growth (TK-10 renal): 97%; growth (ACHN renal): 73.6%; growth (CAKI-1 renal): 70.1%; growth (A498 renal): 81.8%; growth (CCRF-CEM leukemia): 55.3%; growth (MOLT-4 leukemia): 76.7%

**Q.** `CC(=C(c1ccc(OCCN2CCCCCC2)cc1)c1ccc(OCCN2CCCCCC2)cc1)c1ccc(Cl)cc1` was tested. Which growth (SK-MEL-2 melanoma) did it give?
**A.** -91.7% (active)

**Q.** And the growth (EKVX NSCLC)?
**A.** -89.3% (active)

**Q.** What about the growth (SN12C renal) of the same molecule?
**A.** -92.4% (active)

**Q.** And the growth (UO-31 renal)?
**A.** -100% (active)

**Q.** What about the growth (TK-10 renal) of the same molecule?
**A.** -98% (active)

**Q.** And the growth (ACHN renal)?
**A.** -100% (active)

**Q.** What about the growth (CAKI-1 renal) of the same molecule?
**A.** -100% (active)

**Q.** And the growth (A498 renal)?
**A.** -90.9% (active)

**Q.** What about the growth (CCRF-CEM leukemia) of the same molecule?
**A.** -61.5% (active)

**Q.** With `Cc1ccc2nc(-c3ccc(-c4nnc(SCC(=O)Nc5ccc(Br)cc5)o4)cc3)[nH]c2c1` as the molecule, how does the growth (SK-MEL-2 melanoma) read?
**A.** 83.8%

**Q.** What about the growth (EKVX NSCLC) of the same molecule?
**A.** 85.1%

**Q.** And the growth (SN12C renal)?
**A.** 51%

**Q.** And the growth (UO-31 renal)?
**A.** 51.5%

**Q.** And the growth (TK-10 renal)?
**A.** 74.7%

**Q.** And the growth (ACHN renal)?
**A.** 67.8%

**Q.** And the growth (CAKI-1 renal)?
**A.** 76.5%

**Q.** And the growth (A498 renal)?
**A.** 83.4%

**Q.** And the growth (CCRF-CEM leukemia)?
**A.** 38.2%

**Q.** What about the growth (MOLT-4 leukemia) of the same molecule?
**A.** 15.9%

**Q.** How did the growth (SK-MEL-2 melanoma) turn out when `O=C(NO)c1ccc(CNC(=O)[C@H]2Cc3c([nH]c4ccccc34)[C@H](c3ccccc3)N2)cc1` was run?
**A.** 9.61% (active)

**Q.** And the growth (EKVX NSCLC)?
**A.** 44.8%

**Q.** What about the growth (SN12C renal) of the same molecule?
**A.** 46.7%

**Q.** What about the growth (UO-31 renal) of the same molecule?
**A.** 46.3%

**Q.** And the growth (TK-10 renal)?
**A.** 30.9%

**Q.** What about the growth (ACHN renal) of the same molecule?
**A.** 70.8%

**Q.** What about the growth (CAKI-1 renal) of the same molecule?
**A.** 78.3%

**Q.** What about the growth (A498 renal) of the same molecule?
**A.** 23.2%

**Q.** And the growth (CCRF-CEM leukemia)?
**A.** 22.2%

**Q.** And the growth (MOLT-4 leukemia)?
**A.** 12.7%

Source: PubChem BioAssay (NCI)
